# Data reported in PubChem BioAssay (NCATS).
# Some of the results follow. Results filed as inconclusive are left out. Calls of active or inactive are those of the source. Calls follow the shape of the dose curve; as a rule, active = well fitted inhibition curve with a large enough effect; inconclusive = small, poorly fitted or top-dose-only effect; inactive = flat fitted curve, though single readings scatter.
# Test: qHTS Assay for Inhibitors of Fructose-1,6-bisphosphate Aldolase from Giardia Lamblia: Coupling assay counterscreen confirmation (AID 2795); also: nearly all actives have a fitted effect of over 55% in size
# Settings: GAPDH coupling enzyme counterscreen, biochemical; series mostly up to 57.5 µM
# Description: NIH Chemical Genomics Center [NCGC]
# NIH Molecular Libraries Probe Production centers Network [MLPCN]
# Assay Provider: Osnat Herzberg, University of Maryland
# The objective of this project is to obtain compounds that inhibit Giardia lamblia growth. G. lamblia is a human pathogen which afflicts impoverished nations; it is the most common cause of outbreaks of diarrhea in the United States. During the course of our study of potential drug targets in Giardia, we have identified the Class II (Zn2+ functions in electrophilic catalysis) fructose-1,6-bisphosphate aldolase (FBPA) as an excellent candidate for drug targeting. FBPA is a key glycolytic pathway enzyme, essential for G. lamblia survival. The human FBPA belongs to the Class I aldolases, which have a different substrate binding site structure and a radically different catalytic mechanism (employing a lysine-Schiff base intermediate). Therefore, affinity-based or mechanism-based inhibitors of the Giardia FBPA are expected not to interfere with the catalytic function of the human FBPA.
# A glyceraldehyde-3-phosphate dehydrogenase/triose phosphate isomerase/NAD/arsenate coupled assay was adapted to the 1536-well HTP format for use in the primary screen. This was done by coupling it to a diaphorase/resazurin/resorufin reaction that can be monitored by fluorescence (excitation, 544 nm; emission, 590 nm). Compounds identified in this screen will be further evaluated by coupling the glycerol-3-phosphate/triose phosphate isomerase/NADH assay to a phenazine methosulfate/tetranitroblue tetrazolium color reaction. False positives due to the dehydrogenases and diaphorase inhibition will be eliminated, and selectivity assay will triage inhibitors of mammalian triose phosphate isomerase and the Class I FBPA. G. lamblia FBPA inhibitors identified by the in vitro analyses will be examined for growth inhibition of Giardia trophozoites, and for cytotoxicity in human cells.
# This assay specifically addresses whether activity observed in the primary screen (AID 2451) is related to inhibition of the coupling assay used, as opposed to inhibition of aldolase. Actives in this assay are considered inconclusive for activity against aldolase. Hits from the primary screen was run in this assay to confirm their inactivity against the coupling assay.
# Step,Parameter,Value,Description
# 1,Coupling enzyme reagent,2 uL,glyceraldehyde-3-phosphate
# 2,Compound,23 nL,3.68 nM-57.5 uM final concentration
# 3,Time,10 min,RT Incubation
# 4,Substrate/detection Reagent,2 uL,Substrate + enzyme coupling system + AmpLite Red kit
# 5,Time,20 min,RT Incubation
# 6,Detector,525 nm/598 nm (Fluorescence),ViewLux Fluorescence Read (Read 1)
# 1,Medium-binding black solid-bottom Kalypsys plates. FRD or Kalypsys dispenser.
# 2,Compound Library (10 mM ,1:5 dilution). Pin-transferred for a [final] range of 3.68 nM-57.5 uM.
# 4,FRD or Kalypsys dispenser, 2 uL of reaction mixture. Bottle kept at 4C and covered in foil to protect from light.
# 6,ViewLux Protocol 1194; Excitation filter wheel A (525/20 Pol; BODIPY TMR FP), Emission filter wheel B (598/25 S; BODIPY TMR FP S).
# Keywords: Fructose-bisphosphate aldolase, FBPA , Giardia lamblia , Giardia, HTS, Inhibitors
row,Compound,outcome
1,Cc1cccc(C)c1OCCN1CCOCC1,inactive
2,Clc1cccc(CN2COc3c(cc(Cl)c4cccnc34)C2)c1,inactive
3,Cc1cc(C)nc(N/N=C/c2ccc([N+](=O)[O-])o2)n1,inactive
4,COc1ccc(CN2CCN(Cc3ccc(OC)c(OC)c3OC)CC2)cc1,inactive
5,COc1ccc(Cl)cc1C(=O)NNC(=O)c1nc2nc(C)cc(C)n2n1,inactive
6,Cc1cc(C)n(-c2ccc(Cl)c(C(=O)O)n2)n1,inactive
7,CN1CCCc2cc(C#N)c(=O)[nH]c21,inactive
8,O=C(CN1CCN(Cc2ccccc2)CC1)Nc1ccc(F)c(F)c1,inactive
9,Oc1[nH]c2ccc(Br)cc2c1N=Nc1nn[nH]n1,inactive
10,C=CCNC(=S)/N=c1/ccccn1Cc1ccccc1,inactive
11,Cc1cccc(-c2nnc(SCC(=O)O)n2Cc2ccccc2)c1,inactive
12,CC1CCCN(S(=O)(=O)c2ccc(C(=O)Nc3nnc(-c4ccncc4)o3)cc2)C1 (stereo not given),inactive
13,COC(=O)CC1=NN(c2nc(C)cc(C)n2)C(=O)C1,inactive
14,O=[N+]([O-])c1cc([N+](=O)[O-])c2cccnc2c1O,inactive
15,Cn1nnc(NC(=S)NC(=O)c2ccccc2)n1,inactive
16,COc1ccccc1CN1CCN(Cc2cc(OC)c(OC)cc2OC)CC1,inactive
17,O=C(CN1C(=O)COc2ccccc21)Nc1ccc(F)cc1,inactive
18,C=C(C)CNC(=S)N/N=C/c1ccccc1OCC(=O)O,inactive
19,Cc1ccc(S(=O)(=O)NNC(=S)NC(C)(C)C)cc1,inactive
20,CCN1CCc2c(C#N)c(NCc3ccccc3)nc(NCCO)c2C1,inactive

row,Compound,outcome
1,CN1C(=O)/C(=C\c2ccc(-c3ccccc3)o2)SC1=S,inactive
2,CCN(CC(=O)Nc1ccc(S(=O)(=O)N2CCCC2)cc1)CC(=O)Nc1cccc(OC)c1,inactive
3,CNC(=S)N/N=C/c1ccc(N2CCOCC2)s1,inactive
4,C/C(=N\NC(N)=S)c1cccnc1,inactive
5,COCCN(C(=S)Nc1ccccc1OC)C1CCN(C(C)C)CC1,inactive
6,Cc1csc(NC(=O)CN2CCCCCC2)n1,inactive
7,O=C1CCCN1CCCNC(=S)Nc1ccc(F)c(Cl)c1,inactive
8,CN1CCN(CCCCOc2ccccc2-c2ccccc2)CC1,inactive
9,Cc1cnc(NC(=O)c2ccccn2)s1,inactive
10,CN(C)CCOc1ccc(Cl)cc1C(C)(C)C,inactive
11,Cc1cc(C)c2c(=O)[nH]c(SCC(=O)Nc3ccc(Br)cc3)nc2n1,inactive
12,Cc1nc(N2CCOCC2)sc1C(=O)NN,inactive
13,COc1cc(CN2CCN(Cc3ccc(C)cc3)CC2)c([N+](=O)[O-])cc1OC,inactive
14,CCS(=O)(=O)c1cc([N+](=O)[O-])c(Sc2ccccc2N)s1,inactive
15,CSc1n[nH]c(=S)n1N,inactive
16,CCc1ccc2c(c1)C1(NN=C(c3ccccc3)S1)C(=O)N2 (stereo not given),inactive
17,Cc1ccc(OCCCCc2c(C)n[nH]c2C)cc1,inactive
18,O=S(=O)(c1ccc(NC(=S)NN=C(C2CC2)C2CC2)cc1)N1CCOCC1,inactive
19,O=C(NC(=S)Nc1ncccn1)c1ccccc1Br,inactive
20,O=C(Nc1nnc(-c2ccco2)o1)c1ccc(S(=O)(=O)N2CCOCC2)cc1,inactive
